Source: PubChem BioAssay (National Center for Advancing Translational Sciences (NCATS))
Sampled rows, rich in hits. Any-hit rate of the full collection: about 12%.
HP1b chromo inh = blocks HP1-beta chromodomain binding to methylated histone tails; P83916; AlphaScreen HP1-beta / biotin-H3K9me3 peptide binding; Potency, µM (series often up to 114 µM), inactives show top-dose activity change, negative = inhibition, hits mostly inhibitors; hit rate 0.56% among 390,000; note: nearly all actives have a fitted effect of over 70% in size
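AlphaScreen: HP1-beta (50 nM) preformed 30 min with biotin-H3(1-18)K9me3 peptide (50 nM) in PBS pH 7.4, 0.01% Tween-20. Compound added for 30 min at RT, then streptavidin donor/nickel chelate acceptor beads (10 ug/mL) for 30 min.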
JMJD2A Tudor inh = inhibitors of human JMJD2A Tudor domain; O75164; hit rate 4.4% among 390,000; AlphaScreen JMJD2A-Tudor / H3K4me3 peptide binding; Potency, µM (series often up to 114 µM), without a hit: at the highest dose activity change, negative = inhibition, most hits filed as inhibitors; AID 504339; note: % is set by controls: 0 for no effect and ±100 for the full control effect; nearly all actives have a fitted effect of over 50% in size
BAZ2B block = blocks human BAZ2B. AlphaScreen BAZ2B-H3K14Ac peptide displacement. Potency, µM (highest dose often 114 µM), for inactives: top-dose activity change, negative = inhibition, usual class: inhibitors. hit rate 4.4% among 360,000; note: % is set by controls: 0 for no effect and ±100 for the full control effect; nearly all actives have a fitted effect of over 60% in size
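Protein-peptide AlphaScreen: BAZ2B 50 nM, b-H3K14Ac 50 nM, 1x PBS pH 7.4 + 0.01% Tween-20. Preincubation 30 min RT; cpd 30 min RT (top 110 uM); beads 20 min RT, light-protected.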
Sfp PPTase inh = Sfp phosphopantetheinyl transferase inhibition. Potency, µM, for inactives: largest response in the series, negative = inhibition, hits mostly inhibitors. Q9F4F7. AID 1490. hit rate 3.5% among 310,000. Biochemical Sfp PPTase activity, qHTS;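 note: the enzyme is Sfp with the accession as filed and its product quenches rhodamine fluorescence; 0% = enzyme reaction without inhibitor and -100% = no enzyme wells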
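Fluorescence-quenching assay: 15 nM Sfp-PPTase preincubated 15 min at room temperature with compound, then 5 uM rhodamine-CoA and 12.5 uM BHQ-2-labelled YbbR peptide added. Fluorescence (ex 525/em 598 nm) read at start and after 30 min; difference gives rate.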
G9a block = inhibitors of human histone lysine methyltransferase G9a; G9a H3K9 monomethylation, AlphaScreen, 2 h; Q96KQ7; Potency, µM (doses to about 102 µM), for inactives: top-dose activity, negative = inhibition, actives largely listed as inhibitors; hit rate 8.8% among 350,000; note: % is set by controls: 0 for no effect and ±100 for the full control effect; nearly all actives have a fitted effect of over 75% in size
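G9a (20 nM) preincubated 15 min RT with compounds, then 500 nM biotinylated H3K9 peptide and 20 uM SAM added; 2 h RT reaction. Monomethyl-H3K9 product detected by AlphaScreen with anti-H3K9me1 antibody, streptavidin donor and anti-rabbit IgG acceptor beads.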
The depositor's hits bear a star; u = inconclusive; x = no result shown; [ ] = dose if it differs, or a comment. Calls come from the whole dose curve; as a rule, active = well fitted curve in the direction sought with a large enough effect; inconclusive = small, poorly fitted or top-dose-only effect, or another doubt; inactive = no such curve, though single readings can be large; an effect the other way counts as inactive or inconclusive. Potency is the fitted concentration of half-maximal effect.

SMILES | HP1b chromo inh | JMJD2A Tudor inh | BAZ2B block | Sfp PPTase inh | G9a block
C=C1CCC[C@]2(C)C[C@H]3OC(=O)C(CNC(C)CCCC(C)C)[C@H]3CC12 (stereo not given in full) | 0% | -9% | -14% | 3% | -4%
COc1ccc(C(=O)NC(=S)Nc2ccc(S(N)(=O)=O)cc2)cc1 | 18% | -15% | -10% | u | u
COc1ccc(Nc2nc(-c3sc(N)nc3C)cs2)cc1 | u | 50µM* | 14µM* | 18µM* | u
CN(C)c1ccc(C(=O)OCc2ccccc2)cc1 | 44% | -6%[11.4 µM] | 47% | 2% | 3%
CC(C)N(C1=N/C(=C\c2ccco2)C(=O)N1c1ccccc1)C(C)C | 8% | -5% | -4% | -9% | u
COc1ccc(C2(c3ccc(O)cc3O)CC(c3ccccc3Cl)NC(=S)N2)cc1 (stereo not given) | u | 50µM* | 28µM* | -3% | u
CCCOc1ccc(N2CC(C(=O)Nc3cccc(Cl)c3Cl)CC2=O)cc1 (stereo not given) | 47% | -17% | -13% | x | -21%[59 µM]
CCOC(=O)C(C)Oc1ccc2c(-c3cccc([N+](=O)[O-])c3)cc(=O)oc2c1 (stereo not given) | 6% | -25% | -13% | -6% | 35µM*
COc1ccc(C(=O)NC(=S)N2CCOCC2)cc1OC | 9% | -16% | -30% | u | 50µM*
CC(=O)C1=C(c2ccc(F)cc2)N(C(C)=O)n2c(nnc2C2CCCCC2)S1 | 36% | 9% | 0% | x | 1%[59 µM]
Cc1ccc(Cc2cc(-c3ccc(C)cc3)n[nH]c2=O)cc1 | 34% | -30% | -6% | -2% | 4%
CCN(CC)CCCNC(=O)Cc1csc2nc(-c3ccc(Cl)cc3)cn12 | 8%[57 µM] | -29% | u | x | 3%[59 µM]
COc1ccc(-c2ccc(/C=N/NC(=O)Cc3nnc(N)s3)o2)cc1Cl | 1% | -29% | u | u | 20µM*
O=C(C1CC1)N1CCC(C(O)(c2ccccc2)c2ccccc2)CC1 | 17% | 28% | -3% | 8% | -21%[59 µM]
Cc1ccc(-n2c(C)n[nH]c2=S)cc1 | 42% | 10µM* | 4% | -2% | 22µM*
COc1ccc(Nc2nc(-c3sc(NC(C)=O)nc3C)cs2)cc1 | x | x | 6% | 40µM* | 40µM*
Cn1c(CC2C(=O)Nc3ccc(Br)cc32)nc2ccccc2c1=O (stereo not given) | 31% | -15% | -4% | -3% | 50µM*
N#Cc1c(-c2cccnc2)c2c([nH]c1=S)CCCC2 | u | 1.4µM* | -6% | 28µM* | 0.71µM*
C=CCn1c(SCC(=O)c2ccc(O)c(O)c2)nnc1-c1ccccc1OC | 26% | u | 50µM* | -23% | 5µM*
COc1ccc(Nc2nc(N)nc(CSC(=S)N3CCCCC3)n2)cc1 | -16% | u | 71µM* | 7% | u
COc1cc(-c2nc3ccc(C)cn3c2Nc2ccc(Cl)cc2)ccc1O | -16% | u | -32% | x | u
Cc1ccc(CNC(=O)C(C)n2c(=O)cc(C(F)(F)F)c3c(C)nn(C)c32)cc1 (stereo not given) | 9% | -13% | -4% | x | 23%[59 µM]
CSc1ncc(Cl)c(C(=O)N(Cc2ccc(N(C)C)cc2)Cc2ccco2)n1 | u | 22µM* | 18µM* | x | 13µM*
Cc1ccc(-n2cccc2C(=S)N=P(N(C)C)(N(C)C)N(C)C)cc1 | -27% | 35µM* | u | u | u
CN1C(=O)C2(c3ccccc31)C1CCCC=C1C(C#N)=C(N)C2(C#N)C#N (stereo not given) | 38% | 2%[11.4 µM] | 23% | 13µM* | -46%[2.33 µM]
SMILES | HP1b chromo inh | JMJD2A Tudor inh | BAZ2B block | Sfp PPTase inh | G9a block
C/C(=N\N=C1\NC(=O)C(CC(=O)O)S1)c1ccccn1 (stereo not given) | 51% | u | 50µM* | -10% | x
CCc1ccccc1NC(=O)c1ccc(Cn2nc(N3CCN(c4ccccc4)CC3)ccc2=O)o1 | 5% | u | -35% | x | u
CCc1nc2ccc(C(=O)NCc3ccco3)cc2nc1CC | 25% | -13% | -38% | 35µM* | -22%[12.7 µM]
Cc1cc(C(=O)COc2cccc3cccnc23)c(C)n1C | -15% | -12%[57.1 µM] | 11µM* | 2% | 2.8µM*
C(=N\Nc1nc(-c2ccccn2)nc2ccccc12)/c1ccccc1 | 12% | u | 50µM* | -2% | -16%
COc1ccccc1-c1cncnc1NCc1cccs1 | x | x | x | 0% | 11%[0.501 µM]
CCOc1ccccc1NC(=O)c1c(NCc2sccc2C)sc2c1CCCCC2 | 4% | u | u | x | 10µM*
Cc1ccc2nc(N(Cc3cccnc3)C(=O)CCOc3ccccc3)sc2c1 | 36% | -33% | -1% | x | -1%[59 µM]
O=C(NC1CC(=O)N(c2ccc(F)cc2)C1)c1ccc(S(=O)(=O)N2CCOCC2)cc1 (stereo not given) | 33% | -7% | -1% | x | 4%[59 µM]
CCc1ccc2c(c1)C1(NN=C(c3ccc(C)cc3)S1)C(=O)N2 (stereo not given) | 18µM* | 50µM* | 7.9µM* | -9% | 28µM*
O=C(O)C1=C[C@@H](c2ccc(C(F)(F)F)cc2)C[C@@H](OCCCCO)O1 | 7% | -21% | x | x | x
Cc1cccc(C)c1OCC(=O)Nc1ccc2c(c1)C(=O)NC2=O | 16% | -10% | -4% | -1% | x
C/C=C/c1ccc(OCCCNC(C)CC)c(OC)c1 (stereo not given) | -34% | 1.8µM* | 32µM* | 56µM* | u
O=C(Nc1ccc(Br)cc1)C1CCN(S(=O)(=O)c2cccc3nsnc23)CC1 | 21% | -14% | x | x | -3%[59 µM]
CC(C)Cc1nnc(NC(=O)c2cccc(S(=O)(=O)N3CCN(C)CC3)c2)s1 | 25% | -4% | 11% | x | 40µM*
CN1C(=O)/C(=N\OC(=O)c2ccccc2Cl)c2ccccc21 | 49% | -9% | u | -12% | u
NC(=O)C1CCN(C(=O)c2cccc(S(=O)(=O)N3CCc4ccccc4C3)c2)CC1 | 16% | 0% | -18% | 14% | -12%
O=C(O)c1ccc([N+](=O)[O-])c2c1C(=O)c1ccccc1C2=O | 14% | -26% | x | x | x
Cc1cc(-c2nc3ncccc3o2)ccc1NC(=O)c1ccc(Cl)cc1 | 35% | -7% | -4% | x | 0%[59 µM]
COc1cc(CC(=O)OCC(=O)NCc2cccs2)cc(OC)c1OC | 17% | -2% | x | x | x
COc1ccc(CCNCC(O)COc2ccc(Cl)cc2)cc1OC (stereo not given) | 21% | -24% | -17% | 30% | 19%[59 µM]
Cc1ccccc1OCC(=O)N/N=C/c1cccc2cccnc12 | 14% | 50µM* | 40µM* | -3% | x
